Data on nine compounds can be found in PubChem BioAssay.

Inconclusive results are not listed. Active and inactive are the calls of the source.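 The calls were made as follows, unless noted: active = viability increase at or above a cutoff of the median across tested compounds plus 3 SD (cut at about 8.5% in these data, passing the limit was not always enough); inconclusive = some gains above the cutoff, reason not given; inactive = the rest.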

As usually defined, the viability is a read-out of living cells in per cent, often relative to untreated cells. Broadly, the inhibition is the change of the read-out against control, counted positive when it falls.

The nature of assay [1]: reducers of endogenous Her2 protein level, primary screen, SKBR3 breast tumor cells, AlphaScreen, ATP viability (AID 461;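 active = Her2 level under about 52% in both replicate screens, with viability over 70% of control, limit read from the data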;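 as to Her2 level: lower value means less Her2 protein in the cells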;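 as to viability: percent of carrier control wells set as 100% viability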). To be noted: 18-24 h, measured here: SKBR3 viability, ATP luminescence, at 10 µM. For orientation: Bead proximity is the source of the signal in Alpha formats.
For assay [2], the target named is Receptor tyrosine-protein kinase erbB-2 (Homo sapiens) (UniProt P04626). Described as above. To be noted: 18-24 h, at 10 µM, stronger effect = lower value.
Assay [3] can be described thus: SK-BR-3 cell growth inhibitors, pilot screen, 24 h, human (AID 572;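 active = viability at or below 10% of carrier control in both of two separate runs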;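 also: compound exposure lasted between 18 and 24 h rather than exactly 24 h; 100% = carrier-treated control wells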). To be noted: SK-BR-3 viability, CellTiter-Glo luminescence, at 10 µM, stronger effect = lower value. On the technique in general: Cellular ATP, detected with luciferase, serves as a proxy for viable cell number.
Assay [4] can be described thus: HUVEC growth inhibition – cell-based, human, primary screen (AID 575;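 active = viability at or below 30% in both replicate assays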;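 also: 100% = median of untreated cell wells with 0.1% DMSO on each plate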). To be noted: HUVEC proliferation, CellTiter-Glo luminescence, 72 h; at 10 µM; stronger effect = lower value.
The nature of assay [5]: growth inhibitors of H69AR lung tumor, primary screen, human, duplicate replicates (AID 580;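 active = viability at or under a set limit in both replicates, limit being median viability minus 3 SD, cut at about 48% in these data, passing the limit was not always enough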;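 also: 100% = mean luminescence of untreated wells and 0% = no signal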). To be noted: H69AR lung tumor cells viability, ATP luminescence, 72 h; at 10 µM; stronger effect = lower value.
Assay [6] is described as follows: reversal of MRP1-mediated doxorubicin resistance, pilot screen, H69AR cells, doxorubicin co-treatment (AID 601;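 active = viability loss from added drug above about 55%, and viability with drug at most 40%, in both replicates, limit read from the data, passing the limit was not always enough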). As to conditions: CellTiter-Glo, 72 h, at 10 µM; for differential viability (reversal): stronger effect = higher value.
Assay [7] in a line: 384-well plate pilot, post-Golgi transport modulator project, inhibition of yeast transport mutant growth (AID 636; in the data active = inhibition above about 31%). As to conditions: absorbance 615 nm, about 18 h, stronger effect = higher value.
A short description of assay [8]: growth suppression of yeast trafficking mutant, preliminary HTS, modulators of trafficking downstream of Golgi apparatus project, 1536-format plate, OD 615 nm (AID 637; in the data active = inhibition above about 30%). As to conditions: yeast transport mutant growth, absorbance 615 nm, 18 h; stronger effect = higher value.
A short description of assay [9]: OD615 S. cerevisiae growth inhibition, permissive medium, pilot counter-assay, permissive growth control for S. cerevisiae lifespan shortening project (AID 705;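 active = growth inhibition above 25% in both replicates, a cutoff set 3 SD above the mean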). To be noted: OD615, 24 h, at 10 µM, stronger effect = higher value.
Assay [10] is described as follows: Restrictive medium S. cerevisiae growth inhibition, OD615, pilot screen of yeast lifespan reduction project, restrictive growth control (AID 706;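 active = growth inhibition above a set limit, 3 SD over mean compound inhibition, in both replicates, cut at about 43% in these data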;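 also: modified DeaD lifespan yeast strain shifted to restrictive glucose medium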). To be noted: OD615, 48 h, at 10 µM, stronger effect = higher value.
The nature of assay [11]: viability gain of MRP-1-high H69AR cells under doxorubicin, pilot screen, MRP-1 activator project, CellTiter-Glo, duplicate (AID 807).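 Also: compound pretreatment 18-22 h then 72 h combined with doxorubicin; 0% = doxorubicin alone and 100% = vehicle without doxorubicin.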 As to conditions: H69AR viability with doxorubicin, CellTiter-Glo luminescence; at 10 µM; stronger effect = higher value.
A short description of assay [12]: growth suppression of beta-catenin knockout HCT116, pilot screen, human colon tumor cells (AID 823;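 active = cell viability at or below a set limit in both duplicate runs, the limit being the all-compound median minus 4 SD, cut at about 23% in these data, passing the limit was not always enough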;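 also: 0% = wells killed by 20 µM Hyamine and 100% = untreated DMSO cell wells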). To be noted: CellTiter-Glo, 60 h, at 10 µM, stronger effect = lower value.
The nature of assay [13]: growth suppression of PTEN-deleted HCT116, pilot screen, cell-based, HCT116 clonal line, CellTiter-Glo (AID 824;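 active = viability at or below 27.92% in each of two runs, the all-compound median minus 4 SD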;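 also: 0% = 20 µM Hyamine control and 100% = vehicle cell control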). As to conditions: 60 h, at 10 µM, stronger effect = lower value.
Assay [14] is described as follows: inhibitors of the yeast RAM network, pilot screen, dse1pr::URA3 reporter, 5-FOA selection (AID 869;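 active = inhibition over a set limit, the all-compound mean plus 3 SD, in both replicate runs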;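 also: 0% = DMSO wells with no growth and 100% = 10 µM 1-NA-PP1 with full growth; RAM network block rescues cells from 5-FOA so hits raise OD615 growth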). As to conditions: S. cerevisiae dse1pr::URA3 5-FOA growth, OD615, 2 d; at 10 µM; stronger effect = higher value; strain carries analog-sensitive mutant Cbk1 kinase.
Assay [15] can be described thus: RAM signaling pathway blockade in yeast – S. cerevisiae, Pdr1DBD-CYC8 efflux-inhibited sensitized strain, primary screen (AID 1298;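 active = RAM network inhibition above 8.4% in each of two replicates, 3 SD over the compound average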;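 also: 0% = DMSO untreated cells without growth and 100% = 10 µM 1-NA-PP1 full growth; higher means more yeast growth rescued from 5-FOA killing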). To be noted: S. cerevisiae cbk1-as DSE1-URA3 strain, 5-FOA growth OD615, 2 d; at 50 µM; stronger effect = higher value.
[16] abbreviates: H69AR cells + 2 uM doxorubicin, measured here: viability with 2 uM doxorubicin, stronger effect = lower value.
Setting [17] is: H69AR cells, compound alone cytotoxicity.

Chain of Receptor tyrosine-protein kinase erbB-2 (Homo sapiens) (P04626 whole entry, looked up): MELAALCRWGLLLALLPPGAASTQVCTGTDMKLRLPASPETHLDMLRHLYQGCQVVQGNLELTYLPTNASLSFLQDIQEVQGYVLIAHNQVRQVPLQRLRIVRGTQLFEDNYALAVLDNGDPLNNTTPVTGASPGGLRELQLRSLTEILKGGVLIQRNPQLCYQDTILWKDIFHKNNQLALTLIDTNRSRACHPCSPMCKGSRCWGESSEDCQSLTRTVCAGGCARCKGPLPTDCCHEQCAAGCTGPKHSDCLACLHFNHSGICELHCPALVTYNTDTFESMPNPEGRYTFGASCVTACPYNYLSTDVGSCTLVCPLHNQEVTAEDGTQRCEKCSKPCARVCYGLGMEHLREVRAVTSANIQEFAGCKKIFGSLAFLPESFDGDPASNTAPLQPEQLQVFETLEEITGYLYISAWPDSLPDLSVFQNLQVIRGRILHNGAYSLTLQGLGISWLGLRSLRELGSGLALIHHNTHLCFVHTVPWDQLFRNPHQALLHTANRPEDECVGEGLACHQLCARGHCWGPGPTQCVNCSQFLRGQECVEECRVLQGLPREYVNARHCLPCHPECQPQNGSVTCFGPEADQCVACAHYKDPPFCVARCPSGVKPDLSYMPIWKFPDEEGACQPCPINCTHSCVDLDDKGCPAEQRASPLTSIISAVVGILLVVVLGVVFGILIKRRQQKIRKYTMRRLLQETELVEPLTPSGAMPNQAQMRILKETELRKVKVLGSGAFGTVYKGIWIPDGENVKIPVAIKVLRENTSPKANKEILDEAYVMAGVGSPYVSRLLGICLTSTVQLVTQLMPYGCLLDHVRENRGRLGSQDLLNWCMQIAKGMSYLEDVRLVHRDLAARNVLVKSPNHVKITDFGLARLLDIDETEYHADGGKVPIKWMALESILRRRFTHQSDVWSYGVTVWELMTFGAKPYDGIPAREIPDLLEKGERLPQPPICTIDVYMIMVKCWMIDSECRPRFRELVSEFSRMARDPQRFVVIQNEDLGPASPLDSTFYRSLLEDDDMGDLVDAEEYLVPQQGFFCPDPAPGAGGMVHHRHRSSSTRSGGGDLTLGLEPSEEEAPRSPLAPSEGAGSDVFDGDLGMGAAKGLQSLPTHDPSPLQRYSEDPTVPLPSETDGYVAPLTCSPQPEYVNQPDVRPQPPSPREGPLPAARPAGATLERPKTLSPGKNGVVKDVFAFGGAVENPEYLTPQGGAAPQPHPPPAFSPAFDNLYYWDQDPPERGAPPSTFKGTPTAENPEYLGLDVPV

Take `CC1Cc2nc(SCC(=O)N3CCCc4ccccc43)n(C)c(=O)c2S1` (stereo unspecified): the viability is 97% in assay [1]; 97% (inactive) in assay [3]; 84.8% (inactive) in assay [4]; 72% (inactive) in assay [5]; 51.2% in assay [6] (setting [16]); 72% in assay [6] (setting [17]). Also, the figures for the viability in [12] and in assay [13] were 76.1% (inactive) and 73.4% (inactive), respectively. The Her2 level in [2] was 91% (inactive). Besides, the differential viability (reversal) in assay [6] (H69AR cells + 2 uM doxorubicin) was 20.9% (inactive). Moreover, the inhibition in assay [7] was -4.27% (inactive); in [8], 0.33% (inactive); in [14], 3.17% (inactive). In addition, the values for the growth inhibition in [9] and in assay [10] were -5.25% (inactive) and -9.97% (inactive), respectively. Further, the viability increase in assay [11] was -3.51% (inactive). Further, the RAM network inhibition in assay [15] was 6.46% (inactive).
Regarding `COc1c(C(=O)Nc2c(C)n(C)n(-c3ccccc3)c2=O)ccc2ccccc12`, the viability in [1] is 97%; in [3], 97% (inactive); in assay [4], 99.3% (inactive); in assay [5], 113% (inactive); in assay [6] (setting [16]), 87%; in assay [6] (setting [17]) it was 113%. Moreover, the viability in [12] is 98.8% (inactive); in [13] it was 98.3% (inactive). Moreover, the Her2 level in assay [2] was 104% (inactive). Further, in [6] (H69AR cells + 2 uM doxorubicin), the differential viability (reversal) is 25.5% (inactive). Also, the inhibition is -1.07% (inactive) in [7], -6.45% (inactive) in [8] and 0.775% (inactive) in assay [14]. The growth inhibition in assay [9] is -2.42% (inactive); in assay [10], -6.28% (inactive). Moreover, the viability increase in assay [11] is -0.81% (inactive). In assay [15], the RAM network inhibition is 4.37% (inactive).
For `COc1cccc(-c2nnc(NC(=O)c3ccccc3Br)o2)c1`, the viability was 87% in assay [1]; 87% (inactive) in assay [3]; 71.6% (inactive) in assay [4]; 67% (inactive) in [5]; 89.2% in [6] (setting [16]); 67% in assay [6] (setting [17]). Besides, the values for the viability in assay [12] and in [13] were 71.7% (inactive) and 73.2% (inactive), respectively. Further, the Her2 level in assay [2] is 85.5% (inactive). Further, the differential viability (reversal) in assay [6] (H69AR cells + 2 uM doxorubicin) was -22.2% (inactive). Further, the values for the inhibition in assay [7], in [8] and in assay [14] were -5.87% (inactive), 1.33% (inactive) and 1.46% (inactive), respectively. The growth inhibition was -13.4% (inactive) in assay [9] and 13.6% (inactive) in assay [10]. For the same compound, in [11], the viability increase is -5.12% (inactive). In assay [15], the RAM network inhibition is -2.32% (inactive).
As to `COCCn1c(SCC(=O)Nc2ccc3c(c2)OCCO3)nc2c(c1=O)SC(C)C2` (stereo unspecified), the viability is 95% in [1]; 95% (inactive) in assay [3]; 108% (inactive) in assay [4]; 84.4% (inactive) in assay [5]; 106% in [6] (setting [16]); 84.4% in [6] (setting [17]). The viability is 102% (inactive) in [12] and 95.8% (inactive) in assay [13]. The Her2 level in assay [2] was 110% (inactive). The differential viability (reversal) in assay [6] (H69AR cells + 2 uM doxorubicin) was -21.9% (inactive). For the same compound, the results for the inhibition in assay [7], in [8] and in [14] were -1.07% (inactive), -2% (inactive) and 1.71% (inactive), respectively. For the same compound, the growth inhibition is -6.57% (inactive) in [9] and -5.1% (inactive) in assay [10]. Further, the viability increase in assay [11] is -1.19% (inactive). The RAM network inhibition in assay [15] is -0.11% (inactive).
Consider `Cc1occc1C(=O)N1CCN(Cc2ccccc2)CC1`, for which the viability is 85.5% in assay [1]; 85.5% (inactive) in [3]; 98.1% (inactive) in [4]; 89.3% (inactive) in assay [5]; 86% in [6] (setting [16]); 89.3% in [6] (setting [17]). Further, the results for the viability in assay [12] and in assay [13] were 94.7% (inactive) and 97.6% (inactive), respectively. In addition, the Her2 level in assay [2] was 89% (inactive). Also, the differential viability (reversal) in assay [6] (H69AR cells + 2 uM doxorubicin) is 3.23% (inactive). Further, the inhibition in assay [7] was 0.26% (inactive); in [8] it was -5.5% (inactive). Moreover, the growth inhibition in assay [9] was -0.31% (inactive); in [10], -15.5% (inactive). For the same compound, the viability increase in assay [11] was -1.95% (inactive). For the same compound, the RAM network inhibition in assay [15] was 2.68% (inactive).
On to `CCOc1ccc(NC(=O)CCN2CCN(c3ccccc3)CC2)cc1`, for which the viability in assay [1] was 94.5%; in assay [3] it was 94.5% (inactive); in [4], 95.3% (inactive); in assay [5] it was 82.5% (inactive); in assay [6] (setting [16]) it was 78.5%; in assay [6] (setting [17]), 82.5%. Also, the viability was 90.4% (inactive) in [12] and 80.4% (inactive) in assay [13]. For the same compound, the Her2 level in assay [2] is 104% (inactive). The differential viability (reversal) in assay [6] (H69AR cells + 2 uM doxorubicin) was 4% (inactive). Also, the inhibition in assay [7] is -0.9% (inactive); in assay [8], 3.17% (inactive); in assay [14] it was 0.545% (inactive). Also, the results for the growth inhibition in [9] and in [10] were 4.18% (inactive) and -17.7% (inactive), respectively. For the same compound, in assay [11], the viability increase was -3.89% (inactive). The RAM network inhibition in assay [15] was 3.81% (inactive).
`COc1ccc(NC(=O)C2Cc3ccccc3C(=O)O2)cc1` (stereo unspecified): the viability in [1] was 90%; in [3] it was 90% (inactive); in assay [4] it was 104% (inactive); in [5], 91.8% (inactive); in assay [6] (setting [16]), 85.9%; in [6] (setting [17]), 91.8%. The figures for the viability in [12] and in assay [13] were 105% (inactive) and 104% (inactive), respectively. Also, in assay [2], the Her2 level was 92.5% (inactive). For the same compound, the differential viability (reversal) in assay [6] (H69AR cells + 2 uM doxorubicin) is 5.95% (inactive). The figures for the inhibition in assay [7], in assay [8] and in [14] were -2.53% (inactive), -1.67% (inactive) and 1.79% (inactive), respectively. The growth inhibition in assay [9] was 1.22% (inactive); in assay [10], 1.67% (inactive). The viability increase in assay [11] was 0.31% (inactive). In addition, in assay [15], the RAM network inhibition is 3.16% (inactive).
Regarding `O=C(OCn1nnc2ccccc2c1=O)c1cc2ccccc2o1`, the viability in assay [1] is 88%; in assay [3] it was 88% (inactive); in assay [4] it was 94.6% (inactive); in assay [5], 91.7% (inactive); in assay [6] (setting [16]) it was 115%; in assay [6] (setting [17]), 91.7%. Further, the values for the viability in assay [12] and in [13] were 99.5% (inactive) and 104% (inactive), respectively. In assay [2], the Her2 level was 106% (inactive). The differential viability (reversal) in assay [6] (H69AR cells + 2 uM doxorubicin) was -23.7% (inactive). Moreover, the inhibition in [7] was -5.47% (inactive); in assay [8], -8.5% (inactive); in [14], 3.96% (inactive). Moreover, the growth inhibition in assay [9] was 3.37% (inactive); in assay [10] it was -2.58% (inactive). Also, the viability increase in assay [11] is 1.18% (inactive). Besides, the RAM network inhibition in assay [15] was 7.11% (inactive).
`COc1ccc(N2CCN(c3oc(COc4ccccc4Cl)nc3C#N)CC2)cc1`: the viability in [1] was 109%; in assay [3], 109% (inactive); in assay [4] it was 104% (inactive); in [5] it was 92.3% (inactive); in assay [6] (setting [16]), 83.6%; in [6] (setting [17]), 92.3%. The viability in [12] was 65.7% (inactive); in [13], 64.9% (inactive). Further, in assay [2], the Her2 level was 105% (inactive). Moreover, the differential viability (reversal) in assay [6] (H69AR cells + 2 uM doxorubicin) is 8.78% (inactive). The inhibition in [7] is -6.23% (inactive); in [8], -4.75% (inactive). Moreover, the growth inhibition was -2.64% (inactive) in [9] and -5.2% (inactive) in assay [10]. For the same compound, the viability increase in assay [11] was 2.27% (inactive). Further, the RAM network inhibition in [15] is 4.12% (inactive).
